Assay results published in PubChem BioAssay (Tox21).
Results filed as inconclusive are left out. The source made the active and inactive calls. Calls come from the whole dose curve; as a rule, active = well fitted curve in the direction sought with a large enough effect in the repeat runs; inconclusive = weak or mixed curves; inactive = no such curve, though single readings can be large; an effect the other way counts as inactive or inconclusive.

Columns and labels:
[1] = Caspase-3/7 induction in HepG2 cells by small molecules, qHTS assay (AID 1346978); note: nearly all actives have a fitted effect of over 15% in size
Method in brief: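 Wild-type HepG2 cells, 2,000/well, settled 5 hr at 37 C and 5% CO2, then compound-treated for 17 hr; caspase-3/7 activity read by luminescent Caspase-Glo 3/7 after 30 min at room temperature.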

[2] = Caspase-3/7 induction in CHO-K1 cells by small molecules, qHTS cell viability counter screen (AID 1346979); note: nearly all actives have a fitted effect of over 35% in size
Method in brief: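 In the same wells as the caspase read, viability of compound-treated wild-type CHO-K1 cells was assessed using CellTiter-Fluor, added after 16hr at 37C and measured by fluorescence following 1hr further incubation.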

[3] = Caspase-3/7 induction in HepG2 cells by small molecules, qHTS cell viability counter screen (AID 1346981); note: series mostly up to about 92 µM; nearly all actives have a fitted effect of over 30% in size
Method in brief: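 Viability determined by CellTiter-Fluor fluorescence in HepG2 wells also used for the luminescent Caspase-Glo 3/7 read. Compounds were present for 16 hr at 37 C, 5% CO2 before reagent addition.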

[4] = target: Nuclear receptor subfamily 1 group I member 2 (Homo sapiens) (UniProt O75469); experiment: Human pregnane X receptor (PXR) small molecule agonists, qHTS assay (AID 1346982); note: nearly all actives have a fitted effect of over 35% in size; note: potency is the fitted concentration of half-maximal effect
Sequence of Nuclear receptor subfamily 1 group I member 2 (Homo sapiens) (O75469 whole entry, looked up): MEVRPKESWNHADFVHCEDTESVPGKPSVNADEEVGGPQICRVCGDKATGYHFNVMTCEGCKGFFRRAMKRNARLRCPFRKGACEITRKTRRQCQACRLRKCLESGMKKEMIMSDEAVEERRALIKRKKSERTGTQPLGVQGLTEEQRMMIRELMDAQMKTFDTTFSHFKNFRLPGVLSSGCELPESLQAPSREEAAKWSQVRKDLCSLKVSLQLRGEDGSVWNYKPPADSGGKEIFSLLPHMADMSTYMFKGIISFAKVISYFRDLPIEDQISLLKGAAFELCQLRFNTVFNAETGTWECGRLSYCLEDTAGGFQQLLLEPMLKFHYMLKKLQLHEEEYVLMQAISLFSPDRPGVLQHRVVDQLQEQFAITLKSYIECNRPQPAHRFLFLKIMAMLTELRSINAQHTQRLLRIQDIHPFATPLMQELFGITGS
Method in brief: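 Compound-induced hPXR transactivation of a CYP3A4 luciferase reporter was scored in HepG2 PXR-Luc cells over 24 hr at 37 C, 5% CO2, by luminescence.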

[5] = target: Cytochrome P450 2D6 (Homo sapiens) (UniProt P10635); experiment: Cytochrome P450 Family 2 Subfamily D Member 6 (CYP2D6) small molecule antagonists: luciferase reporter qHTS assay (AID 1671196); note: series mostly up to about 120 µM; nearly all actives have a fitted effect of over 50% in size
Sequence of Cytochrome P450 2D6 (Homo sapiens) (P10635 whole entry, looked up): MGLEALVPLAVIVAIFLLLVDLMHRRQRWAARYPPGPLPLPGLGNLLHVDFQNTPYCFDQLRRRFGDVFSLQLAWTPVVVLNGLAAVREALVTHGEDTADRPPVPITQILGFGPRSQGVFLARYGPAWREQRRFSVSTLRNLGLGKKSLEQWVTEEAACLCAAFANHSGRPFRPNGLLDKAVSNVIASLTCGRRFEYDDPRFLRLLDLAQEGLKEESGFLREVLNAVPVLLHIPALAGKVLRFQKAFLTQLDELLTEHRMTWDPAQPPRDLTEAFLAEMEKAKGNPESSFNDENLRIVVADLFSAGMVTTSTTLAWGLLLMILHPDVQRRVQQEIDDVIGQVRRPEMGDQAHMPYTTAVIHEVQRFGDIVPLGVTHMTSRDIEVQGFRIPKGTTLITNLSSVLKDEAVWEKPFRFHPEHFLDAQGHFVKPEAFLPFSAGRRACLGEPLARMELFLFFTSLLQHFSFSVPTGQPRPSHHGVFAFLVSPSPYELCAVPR
Method in brief: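 Each well received CYP2D6 with its proluciferin substrate and chemical, sat 10 min, then got NADPH regeneration solution for 1 h at room temperature. Luminescence in RLU served as the activity measure.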

[6] = target: Cytochrome P450 2C19 (Homo sapiens) (UniProt P33261); experiment: Cytochrome P450 Family 2 Subfamily C Member 19 (CYP2C19) small molecule antagonists: luciferase reporter qHTS assay (AID 1671197); note: series mostly up to about 120 µM; nearly all actives have a fitted effect of over 65% in size
Sequence of Cytochrome P450 2C19 (Homo sapiens) (P33261 whole entry, looked up): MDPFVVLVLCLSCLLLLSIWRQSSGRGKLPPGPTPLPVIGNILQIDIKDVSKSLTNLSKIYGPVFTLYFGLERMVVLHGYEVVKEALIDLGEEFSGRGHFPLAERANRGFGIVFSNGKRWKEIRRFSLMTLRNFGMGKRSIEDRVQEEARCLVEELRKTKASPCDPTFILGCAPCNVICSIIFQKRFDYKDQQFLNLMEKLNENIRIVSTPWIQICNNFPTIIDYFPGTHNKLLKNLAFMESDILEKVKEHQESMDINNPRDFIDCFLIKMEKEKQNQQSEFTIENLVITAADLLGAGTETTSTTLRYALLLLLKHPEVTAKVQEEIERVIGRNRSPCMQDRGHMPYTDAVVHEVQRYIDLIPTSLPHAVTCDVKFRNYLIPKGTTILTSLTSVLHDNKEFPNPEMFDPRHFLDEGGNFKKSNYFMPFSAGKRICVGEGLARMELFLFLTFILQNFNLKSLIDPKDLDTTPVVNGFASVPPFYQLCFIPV
Method in brief: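 Light output is proportional to CYP2C19 activity: proluciferin substrate is converted to luciferin, then detected by a luciferin detection reagent that also stops the 1 h, 37C NADPH-driven reaction. Ketoconazole serves as positive control.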

Measured: Potency

CC(=O)OC1CCCCC1
inactive: all assays above

CCOC(/C=C(\C)CCC=C(C)C)OCC
inactive: [1] | [2] | [3] | [4]

CCCCCCCCCCCCCc1ccccc1
inactive: all assays above

CCCCCCCCCCCC(=O)N(CC)CC
active: [4] 21.7 µM
inactive: all other assays above
